Laboratory results taken from the supplement of paper PMC7411054.
Structures can show the parent of a compound that is named as a salt.

Test system: WPMY1-TUBA1B-RELA
Experiment: phenotypically active (imaging signature differs from DMSO and reproducible) at any of 0.3-9 uM (binary (1 = active, 0 = inactive)); higher = active
Details: treatment time: 24 h
Procedure, shortened: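 Cells from fifteen gene-edited reporter lines (A549, HepG2 and WPMY1) were treated for 24 h at 0.3, 1, 3 or 9 µM and imaged live, four wells per condition. Features were normalised per well to solvent control wells. A condition deviated if ≥3 of 4 wells passed the 95th percentile of control Euclidean distances and was reproducible if its median replicate Pearson correlation beat the 95th percentile of non-replicates; phenotypic activity needed both.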

| SMILES | phenotypically active |
| --- | --- |
| CC[C@H]1CN2CC[C@H]1C[C@@H]2[C@@H](O)c1ccnc2ccc(OC)cc12 [Hydroquinidine HCl] | 1 (active) |
| COc1cc2c(c(OC)c1OC)-c1ccc(O)c(=O)cc1[C@@H](N)CC2 [Trimethylcolchicinic acid] | 0 (inactive) |
| C[C@@]1(CO)[C@H](O)CC[C@@]2(C)[C@H]1CC[C@H]1C[C@@H]3C[C@@]12CC[C@]3(O)CO [Aphidicolin] | 1 (active) |
| COC(=O)[C@@]1(O)C[C@H]2O[C@]1(C)n1c3ccccc3c3c4c(c5c6ccccc6n2c5c31)C(=O)NC4 | 1 (active) |
| COc1ccc(N(C(=O)Oc2c(C)cccc2C)c2ccnc(Nc3ccc(N4CCN(C)CC4)cc3)n2)c(OC)c1 | 0 (inactive) |
| COc1ccc2c(c[n+](C)c3c4cc5c(cc4ccc23)OCO5)c1OC [Chelerythrine chloride] | 0 (inactive) |
| CC[C@@H]1C=CC=CC[C@H](C)[C@@H](O)[C@](C)(O)C(=O)[C@H](C)[C@@H](O)[C@H](C)C(=O)[C@H](C)[C@@H](O)[C@H](C)C=CC(=O)O[C@H]2[C@@H](C)[C@@H](CC1)O[C@@]1(CC[C@@H](C)[C@@H](C[C@H](C)O)O1)[C@@H]2C [Oligomycin A] | 0 (inactive) |
| CC(C)[C@@]1(NC(=O)[C@@H]2C[C@@H]3c4cccc5[nH]cc(c45)C[C@H]3N(C)C2)O[C@@]2(O)[C@@H]3CCCN3C(=O)[C@H](Cc3ccccc3)N2C1=O [Dihydroergocristine mesylate] | 1 (active) |
| O=c1[nH]c2ccccc2n1C1CCN(CCCC(c2ccc(F)cc2)c2ccc(F)cc2)CC1 [pimozide] | 0 (inactive) |
| C[C@]12CC[C@H]3[C@@H](CC[C@]4(O)C[C@@H](O)CC[C@]34C=O)[C@@]1(O)CC[C@@H]2C1=CC(=O)OC1 [Strophanthidin] | 1 (active) |
| CN1CCC2=C[C@H](O)[C@H]3OC(=O)c4cc5c(cc4[C@H]3[C@@H]21)OCO5 [Hippeastrine hydrobromide] | 0 (inactive) |
| C=C1[C@@H](O)C2C=CC[C@H](C)C(=O)[C@](C)(O)C=C[C@@H](OC(C)=O)[C@]23C(=O)N[C@H](Cc2ccccc2)[C@@H]3[C@@H]1C (stereo partly specified) [Cytochalasin D] | 1 (active) |
| COc1ccc(C[C@H]2NC[C@H](O)[C@H]2OC(C)=O)cc1 [Anisomycin] | 1 (active) |
| C[C@@H]1CC[C@H]2[C@@H](C)C(=O)O[C@@H]3O[C@@]4(C)CC[C@@H]1[C@]32OO4 [Artemisinin] | 1 (active) |
| O=C1NC(=O)c2c1c1c3ccccc3n3c1c1c2c2ccccc2n1C1CCC3O1 | 0 (inactive) |
| Cc1sc2c(c1C)C(c1ccc(Cl)cc1)=N[C@@H](CC(=O)OC(C)(C)C)c1nnc(C)n1-2 | 1 (active) |
| CN1C[C@H](C(=O)N[C@]2(C)O[C@@]3(O)[C@@H]4CCCN4C(=O)[C@H](Cc4ccccc4)N3C2=O)C[C@@H]2c3cccc4[nH]cc(c34)C[C@H]21.CN1C[C@H](C(=O)N[C@]2(C)O[C@@]3(O)[C@@H]4CCCN4C(=O)[C@H](Cc4ccccc4)N3C2=O)C[C@@H]2c3cccc4[nH]cc(c34)C[C@H]21 [dihydroergotamine] | 0 (inactive) |
| C[C@@]12C(=O)OC(=O)[C@]1(C)[C@H]1CC[C@@H]2O1 [Cantharidin] | 1 (active) |

| SMILES | phenotypically active |
| --- | --- |
| COc1cc2c(c(OC)c1OC)-c1ccc(OC)c(=O)cc1[C@@H](NC(C)=O)CC2 [colchicine] | 1 (active) |
| CC(C)(O)[C@H]1O[C@H]2CC[C@@]3(C)[C@@](O)(CC[C@H]4Cc5c([nH]c6ccccc56)[C@@]43C)C2=CC1=O [paxilline] | 0 (inactive) |
| N#CC(C#N)=NNc1cccc(Cl)c1 | 1 (active) |
| Cc1c(C(=O)Nc2cccc(C(F)(F)F)c2)cc(-c2ccccc2)n1CCCN1CCOCC1 | 0 (inactive) |
| CCN1CCN(C(=O)Cc2ccc(Nc3ncc(F)c(Nc4ccc(C(=O)Nc5ccccc5Cl)cc4)n3)cc2)CC1 | 1 (active) |
| CC(C)(C)c1cc(C=C(C#N)C#N)cc(Br)c1O | 0 (inactive) |
| O=C(NCCN1CCC2(CC1)C(=O)NCN2c1cccc(F)c1)c1ccc(F)c(F)c1 [ML 298 hydrochloride] | 1 (active) |
| CC(C)(N)Cc1ccccc1 [phentermine] | 0 (inactive) |
| CCn1cnc2c(Nc3cccc(Cl)c3)nc(N[C@H]3CCCC[C@H]3N)nc21 | 1 (active) |
| O=C(Nc1ccncc1)C(=O)c1cn(Cc2ccc(Cl)cc2)c2ccccc12 [Indibulin] | 1 (active) |
| CC[C@@H](C(=O)[C@@H](C)[C@@H](O)[C@H](C)[C@@H]1O[C@@H]([C@@H](CC)C(=O)O)CC[C@@H]1C)[C@H]1O[C@]2(C=C[C@@H](O)[C@]3(CC[C@@](C)([C@H]4CC[C@](O)(CC)[C@H](C)O4)O3)O2)[C@H](C)C[C@@H]1C [Salinomycin Sodium] | 1 (active) |
| CC[C@@H](CO)NC(=O)[C@@H]1C=C2c3cccc4c3c(cn4C)C[C@H]2N(C)C1 [methysergide] | 0 (inactive) |
| CN1C[C@H](C(=O)N[C@]2(C)O[C@@]3(O)[C@@H]4CCCN4C(=O)[C@H](Cc4ccccc4)N3C2=O)C=C2c3cccc4[nH]cc(c34)C[C@H]21 [ergotamine] | 1 (active) |
| C[C@H](CCC(=O)O)C[C@H](C)C[C@H](C)C(=O)/C=C(\O)[C@H](C)C[C@H](C)C/C=C/[C@@H](C)[C@@H](O)[C@@H](C)[C@@H](O)C[C@@H]1CC[C@@](C)([C@H]2CC[C@@](C)([C@@H](C)O)O2)O1 [Ionomycin free acid] | 0 (inactive) |
| N#CC(C#N)=NNc1ccc(OC(F)(F)F)cc1 | 1 (active) |
| COC1=CC(C)=C[C@@H](C)[C@@H](O)[C@@H](C)CC(C)=CC=C[C@H](OC)[C@@H]([C@@H](C)[C@@H](O)[C@H](C)[C@@]2(O)C[C@@H](O)[C@H](C)[C@@H](C(C)C)O2)OC1=O [Bafilomycin A1] | 1 (active) |
| COc1cc([C@@H]2c3cc4c(cc3[C@H](O)[C@H]3COC(=O)[C@H]23)OCO4)cc(OC)c1OC [Podophyllotoxin] | 1 (active) |
| CC[C@]12C=CCN3CC[C@]4(C(=C(C(=O)OC)C1)Nc1ccccc14)[C@@H]32 [Tabersonine dichlorhydrate] | 1 (active) |
